# Reference: PubChem BioAssay AID2227 (Johns Hopkins Ion Channel Center, 2009)
# The campaign covered roughly 310,000 compounds. About 1,300 (0.42%) were called active.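 The calls were made as follows: active = B-score of calcium response area above 5 SD of library B-scores, with initial fluorescence ratio within 5 SD of library; inactive = the rest.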 The list comes from a sample in which actives are over-represented; it also holds similar structures and randomly drawn compounds.
# Target: Short transient receptor potential channel 4 (Mus musculus) (UniProt Q9QUQ5)
# Assay: positive allosteric modulators of TRPC4, primary screen, cell-based, mouse TRPC4beta, HEK293 mu-opioid, Fluo-4 calcium (AID 2227);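 as to B-score: B-score of integrated fluorescence ratio over time as area under calcium response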
# Conditions: DAMGO EC20, Fluo-4 Ca2+ flux, at 10 µM; stronger effect = higher value
# Chain of Short transient receptor potential channel 4 (Mus musculus) (Q9QUQ5 whole entry, looked up): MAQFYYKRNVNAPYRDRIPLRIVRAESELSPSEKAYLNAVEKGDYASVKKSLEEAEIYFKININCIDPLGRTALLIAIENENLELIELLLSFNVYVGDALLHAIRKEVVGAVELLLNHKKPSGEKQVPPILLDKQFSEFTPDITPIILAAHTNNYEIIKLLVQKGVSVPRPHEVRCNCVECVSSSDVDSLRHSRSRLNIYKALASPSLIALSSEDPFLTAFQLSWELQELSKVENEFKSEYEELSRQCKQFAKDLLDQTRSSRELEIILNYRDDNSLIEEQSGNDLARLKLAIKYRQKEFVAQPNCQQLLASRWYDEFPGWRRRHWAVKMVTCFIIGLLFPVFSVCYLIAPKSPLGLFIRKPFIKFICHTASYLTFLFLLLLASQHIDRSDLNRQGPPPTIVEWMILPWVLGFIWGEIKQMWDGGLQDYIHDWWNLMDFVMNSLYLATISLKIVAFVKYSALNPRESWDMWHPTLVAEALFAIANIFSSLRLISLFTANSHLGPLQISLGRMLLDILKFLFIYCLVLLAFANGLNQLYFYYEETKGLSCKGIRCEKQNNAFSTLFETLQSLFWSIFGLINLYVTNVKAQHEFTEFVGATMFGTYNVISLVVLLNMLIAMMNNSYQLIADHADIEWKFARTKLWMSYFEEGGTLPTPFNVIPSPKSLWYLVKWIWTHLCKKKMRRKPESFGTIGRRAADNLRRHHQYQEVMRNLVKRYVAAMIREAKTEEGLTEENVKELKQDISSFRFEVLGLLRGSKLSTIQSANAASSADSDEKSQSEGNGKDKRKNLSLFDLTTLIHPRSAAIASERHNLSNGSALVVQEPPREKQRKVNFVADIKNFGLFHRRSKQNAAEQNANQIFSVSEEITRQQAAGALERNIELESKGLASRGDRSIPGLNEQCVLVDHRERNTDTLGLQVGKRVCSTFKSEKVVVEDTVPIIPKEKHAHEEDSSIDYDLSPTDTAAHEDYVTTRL
row,Structure (SMILES),B-score
1,O=c1c2ccccc2nc(-c2ccccc2)n1-c1ccccn1,inactive
2,O=C(Cn1c(=O)n(CC2CS2)c2ccccc21)N1CCCCC1 (stereo not given),inactive
3,CCOC(=O)C(O)(c1ccc(N)c(OC)c1)C(F)(F)F (stereo not given),inactive
4,Fc1ccc(N2CCN(Cc3ccc4c(c3)OCO4)CC2)cc1,inactive
5,COC(=O)C1=C(c2cc3ccccc3s2)C[C@@H]2CC[C@H]1N2C(=O)NCCO,inactive
6,O=C(Cc1ccccc1[N+](=O)[O-])N1CCN(Cc2ccc3c(c2)OCO3)CC1,inactive
7,O=c1[nH]c(=S)n(C2CC2)c(O)c1/C=N/N1CCOCC1,inactive
8,CC(=NCc1ccc2c(c1)OCO2)c1c(O)[nH]c(=O)[nH]c1=O,inactive
9,Cc1ccc(-c2nc3ccccc3c(=O)n2-c2ccc(Br)cn2)cc1,12 (active)
10,Cc1cc2ccccn2c1C(C[N+](=O)[O-])c1c(F)cccc1Cl (stereo not given),inactive
11,CN(C)C(=O)Oc1ccc2c(c1)O/C(=C\c1ccccc1)C2=O,inactive
12,CNC(=O)O/N=C(\N)Cc1csc2ccccc12,inactive
13,CCN1CCN(Cc2cc(OC)c3c(c2)OCO3)CC1,11 (active)
14,COC(=O)C(O)(c1ccc(NC(=O)c2ccco2)c(OC)c1)C(F)(F)F (stereo not given),12 (active)
15,Cc1ccc2c(c1)=C/C(=C\c1c(O)[nH]c(=O)[nH]c1=O)C(=O)N=2,inactive
16,O=c1c2ccccc2nc(-c2ccco2)n1-c1ccc(Br)cn1,inactive
17,Cc1ccc(N(C)C(=O)Oc2cccc3ccc(C)nc23)cc1,inactive
18,CCN1CC2C3CCC(C)(O3)C2C1 (stereo not given),15 (active)
19,CCOC(=O)C(O)(c1ccc(NC(=O)c2ccco2)c(OC)c1)C(F)(F)F (stereo not given),inactive
20,COc1ccccc1C1=NCc2nnc(CSC)n2-c2ccc(Cl)cc21,inactive
